Consider nine compounds from PubChem BioAssay (NCI).

Compounds without any hit were thinned out: in the full panel of roughly 79,000, 15% have a hit. A number with no mark means an inactive call. The source made the active and inactive calls. Rule as the data show it: active = growth inhibition above about 70%; inactive = the rest.

Assay [1] can be described thus: NCI Yeast Anticancer Drug Screen. Data for the rad50 strain (AID 155).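 Also: 0% = growth of vehicle-only cultures of the same strain.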 The following applies: S. cerevisiae rad50 strain growth inhibition, active compounds read high. In outline: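 Relative growth inhibition (compound vs vehicle) was measured in yeast with a defined repair-gene alteration.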
Assay [2] is described as follows: NCI Yeast Anticancer Drug Screen. Data for the mec2-1 strain (AID 157). The following applies: S. cerevisiae mec2-1 strain, active compounds read high. An outline of the steps: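 Readout is yeast growth inhibition, normalised to vehicle-treated controls, in the mec2-1 strain exposed to compound.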
Assay [3] in a line: NCI Yeast Anticancer Drug Screen. Data for the sgs1 mgt1 strain (AID 161).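 Also: 0% = growth of cultures given vehicle only.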 Conditions: S. cerevisiae sgs1 mgt1 strain, active compounds read high. In outline:
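Compounds are added to genetically altered yeast, and growth is compared with cultures given vehicle alone to give percent inhibition.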

Assay [4] can be described thus: NCI Yeast Anticancer Drug Screen. Data for the cln2 rad14 strain (AID 165).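 Also: 0% = growth equal to vehicle treated cultures.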 Conditions: S. cerevisiae cln2 rad14 strain, active compounds read high. An outline of the steps:
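Relative to vehicle controls, growth inhibition of compound-treated cln2 rad14 yeast was recorded.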

The nature of assay [5]: NCI Yeast Anticancer Drug Screen. Data for the bub3 strain (AID 167). The following applies: S. cerevisiae bub3 mutant strain, active compounds read high. In outline:
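Screening used yeast with an engineered genetic alteration affecting cell cycle control. Compound-exposed cultures were compared with vehicle cultures, and reduced growth was taken as inhibition.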

A short description of assay [6]: NCI Yeast Anticancer Drug Screen. Data for the mlh1 rad18 strain (AID 175). Conditions: S. cerevisiae mlh1 rad18 strain growth inhibition, active compounds read high. In outline: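 Test agents were incubated with a yeast strain of defined genotype (DNA damage repair defect). Inhibition of growth was derived by comparison with vehicle-exposed cultures.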
Setting [7] is: at 5.0 µM (retest, dose inferred, filed as 0.5).
The mark [8] stands for this setting: at 50.0 µM (retest, dose inferred, filed as 5.0).

For the compound `CC(=O)SCC(=O)Nc1ccc(Cl)cc1`, the growth inhibition in assay [1] (setting [7]) is 9%; in assay [1] (setting [8]), 91% (active); in assay [1] (at 50.0 µM), 88% (active); in assay [2] (setting [7]), 1%; in assay [2] (setting [8]), 81% (active); in assay [2] (at 50.0 µM), 68.9%. The growth inhibition in assay [3] (setting [7]) is -4%; in assay [3] (setting [8]), 85% (active); in assay [3] (at 50.0 µM) it was 91.1% (active); in assay [4] (setting [7]), 2%; in assay [4] (setting [8]), 43%; in assay [4] (at 50.0 µM) it was 58.5%. Besides, the growth inhibition in assay [5] (setting [7]) is -18%; in assay [5] (setting [8]), 90% (active); in assay [5] (at 50.0 µM), 79.9% (active); in assay [6] (setting [7]), 7%; in assay [6] (setting [8]), 90% (active); in assay [6] (at 50.0 µM) it was 91.6% (active).
Consider `CNc1ccc(C(=O)NC(CCCCNC(=O)OCc2ccccc2)C(=O)OC)cc1` (configuration not stated), for which the growth inhibition is -3% in assay [1] (setting [7]); -1% in assay [1] (setting [8]); 93.8% (active) in assay [1] (at 50.0 µM); 1% in assay [2] (setting [7]); 10% in assay [2] (setting [8]); 95% (active) in assay [2] (at 50.0 µM). Further, the growth inhibition in assay [3] (setting [7]) was -18%; in assay [3] (setting [8]), -17%; in assay [3] (at 50.0 µM) it was 97.9% (active); in assay [4] (setting [7]) it was -5%; in assay [4] (setting [8]) it was 2%; in assay [4] (at 50.0 µM) it was 58.1%. Moreover, the growth inhibition in assay [5] (setting [7]) was -4%; in assay [5] (setting [8]) it was 0%; in assay [5] (at 50.0 µM) it was 95.6% (active); in assay [6] (setting [7]), 2%; in assay [6] (setting [8]), -9%; in assay [6] (at 50.0 µM), 98.6% (active).
Consider `O=[N+]([O-])c1cc(Cl)ccc1S(=O)(=O)c1ccccc1`, for which the growth inhibition in assay [1] (setting [7]) is -19%; in assay [1] (setting [8]) it was 75% (active); in assay [1] (at 50.0 µM) it was 77.2% (active); in assay [2] (setting [7]), -31%; in assay [2] (setting [8]), 30%; in assay [2] (at 50.0 µM), 62.1%. In addition, the growth inhibition in assay [3] (setting [7]) is -7%; in assay [3] (setting [8]) it was 57%; in assay [3] (at 50.0 µM), 78.8% (active); in assay [4] (setting [7]), 22%; in assay [4] (setting [8]) it was 40%; in assay [4] (at 50.0 µM), 47.5%. The growth inhibition was -13% in assay [5] (setting [7]); 79% (active) in assay [5] (setting [8]); 76.6% (active) in assay [5] (at 50.0 µM); -25% in assay [6] (setting [7]); 75% (active) in assay [6] (setting [8]); 79.7% (active) in assay [6] (at 50.0 µM).
As to `CC(=O)N/N=C1/CC[C@@]2(C)C(=CC[C@H]3C4CCC(C(C)CCCC(C)C)[C@@]4(C)CCC32)C1(C)C` (some centres not stated), the growth inhibition in assay [1] (setting [7]) was -23%; in assay [1] (setting [8]), 79% (active); in assay [1] (at 50.0 µM) it was 31.6%; in assay [2] (setting [7]) it was -14%; in assay [2] (setting [8]), 83% (active); in assay [2] (at 50.0 µM), 6.35%. In addition, the growth inhibition in assay [3] (setting [7]) is -7%; in assay [3] (setting [8]), 84% (active); in assay [3] (at 50.0 µM) it was 24.8%; in assay [4] (setting [7]), -11%; in assay [4] (setting [8]) it was 74% (active); in assay [4] (at 50.0 µM), 55.1%. For the same compound, the growth inhibition is -10% in assay [5] (setting [7]); 70% (active) in assay [5] (setting [8]); 29.6% in assay [5] (at 50.0 µM); -12% in assay [6] (setting [7]); 90% (active) in assay [6] (setting [8]); 1.3% in assay [6] (at 50.0 µM).
On to `C=C1CCC[C@@]2(C)CC[C@@H](/C(C)=C\C=C\C(C)(C)O)C[C@H]12`, for which the growth inhibition in assay [1] (setting [7]) was 0%; in assay [1] (setting [8]), 29%; in assay [1] (at 50.0 µM), 83.1% (active); in assay [2] (setting [7]), -1%; in assay [2] (setting [8]), 32%; in assay [2] (at 50.0 µM), 92.8% (active). The growth inhibition in assay [3] (setting [7]) was 2%; in assay [3] (setting [8]) it was 56%; in assay [3] (at 50.0 µM), 92.5% (active); in assay [4] (setting [7]), -5%; in assay [4] (setting [8]) it was 0%; in assay [4] (at 50.0 µM), 91.8% (active). Also, the growth inhibition in assay [5] (setting [7]) was 2%; in assay [5] (setting [8]), 28%; in assay [5] (at 50.0 µM) it was 91.7% (active); in assay [6] (setting [7]), -2%; in assay [6] (setting [8]), 53%; in assay [6] (at 50.0 µM), 88.8% (active).
Turning to `CC1(C)CC(=O)C2=C(C1)OC1=C(C(=O)CC(C)(C)C1)C2CC(c1ccccc1)c1ccc(O)c(O)c1O` (configuration not stated), the growth inhibition in assay [1] (setting [7]) is 22%; in assay [1] (setting [8]) it was 30%; in assay [1] (at 50.0 µM) it was 72.2% (active); in assay [2] (setting [7]) it was 6%; in assay [2] (setting [8]), -8%; in assay [2] (at 50.0 µM) it was 22.8%. The growth inhibition in assay [3] (setting [7]) was 9%; in assay [3] (setting [8]), 2%; in assay [3] (at 50.0 µM) it was 48.3%; in assay [4] (setting [7]), 5%; in assay [4] (setting [8]), 18%; in assay [4] (at 50.0 µM) it was 28.2%. Besides, the growth inhibition is -11% in assay [5] (setting [7]); -23% in assay [5] (setting [8]); 36% in assay [5] (at 50.0 µM); 30% in assay [6] (setting [7]); 10% in assay [6] (setting [8]); 56% in assay [6] (at 50.0 µM).
Regarding `CN(C)CCOC(=O)c1ccccc1`, the growth inhibition in assay [1] (setting [7]) is 3%; in assay [1] (setting [8]), 88% (active); in assay [1] (at 50.0 µM), 49.4%; in assay [2] (setting [7]), -6%; in assay [2] (setting [8]), 42%; in assay [2] (at 50.0 µM), 22.4%. The growth inhibition is -2% in assay [3] (setting [7]); 60% in assay [3] (setting [8]); 24% in assay [3] (at 50.0 µM); 0% in assay [4] (setting [7]); 81% (active) in assay [4] (setting [8]); 27.1% in assay [4] (at 50.0 µM). In addition, the growth inhibition in assay [5] (setting [7]) is -7%; in assay [5] (setting [8]), 71% (active); in assay [5] (at 50.0 µM), 37.2%; in assay [6] (setting [7]) it was 2%; in assay [6] (setting [8]) it was 78% (active); in assay [6] (at 50.0 µM), 42.2%.
Take `CC(C)C(=O)N1Cc2cc(Cl)cc(Cl)c2OC(=O)c2ccccc21`: the growth inhibition in assay [1] (setting [7]) was 18%; in assay [1] (setting [8]) it was 3%; in assay [1] (at 50.0 µM), 71% (active); in assay [2] (setting [7]) it was -1%; in assay [2] (setting [8]), 17%; in assay [2] (at 50.0 µM), 36.1%. The growth inhibition was -13% in assay [3] (setting [7]); 3% in assay [3] (setting [8]); 43.6% in assay [3] (at 50.0 µM); 32% in assay [4] (setting [7]); 47% in assay [4] (setting [8]); 48.7% in assay [4] (at 50.0 µM). In addition, the growth inhibition in assay [5] (setting [7]) is 19%; in assay [5] (setting [8]), 28%; in assay [5] (at 50.0 µM), 52.9%; in assay [6] (setting [7]), 4%; in assay [6] (setting [8]) it was 11%; in assay [6] (at 50.0 µM) it was 57.9%.
In the case of `O=C(Oc1ccccc1)c1ccc2ccccc2c1O`, the growth inhibition in assay [1] (setting [7]) is -4%; in assay [1] (setting [8]), -38%; in assay [1] (at 50.0 µM) it was 15.8%; in assay [2] (setting [7]), -5%; in assay [2] (setting [8]), -35%; in assay [2] (at 50.0 µM), 6.05%. Further, the growth inhibition was -5% in assay [3] (setting [7]); -14% in assay [3] (setting [8]); 2.7% in assay [3] (at 50.0 µM); -2% in assay [4] (setting [7]); -59% in assay [4] (setting [8]); -47.1% in assay [4] (at 50.0 µM). In addition, the growth inhibition was 36% in assay [5] (setting [7]); 52% in assay [5] (setting [8]); 77.7% (active) in assay [5] (at 50.0 µM); -4% in assay [6] (setting [7]); -27% in assay [6] (setting [8]); 4.1% in assay [6] (at 50.0 µM).
